Rows were chosen to be rich in hits. Some 1.4% of all compounds tested hit in one or more screens of this group.
EBV gp42 inh: Epstein-Barr virus gp42 inhibitors, primary screen, biochemical, uHTS, fluorescence polarization | Glycoprotein 42 (Epstein-Barr virus (strain AG876)), Q1HVG2 | 0.42% of 220,000 active | Fluorescence polarization binding assay, mP read-out | inhibition, % (tested at 21.74 µM); in the data active means inhibition above about 50%
eLon inh: inhibitors of E. coli Lon protease, primary screen, biochemical, fluorescence polarization; purified E. coli Lon protease; P0A9M0; 0.42% of 360,000 active; AID 602123, 2011; inhibition, % at 7.94 µM; in the data active means inhibition above about 13%, passing the limit was not always enough
GLD-1 RNA inh: GLD-1/TGE RNA complex disruptors, primary screen, biochemical, fluorescence polarization | inhibition, % at 5.96 µM | 0.44% of 320,000 active | Female germline-specific tumor suppressor gld-1 (Caenorhabditis elegans), Q17339 | purified GLD-1 + fluorescein TGE RNA;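 active means percent inhibition above a per-plate cutoff, the plate mean of test compounds plus 3 SD, cut at about 30% in these data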
MEX-5 binding: MEX-5 zinc finger RNA-binding disruptors – biochemical, C. elegans, fluorescence polarization, MLPCN library, primary screen | Zinc finger protein mex-5 (Caenorhabditis elegans), Q9XUB2 | MEX-5/FITC-TCR2 RNA binding; hits give low values | activity score (negative = inhibition of binding), % at 10 µM | 0.38% of 300,000 active;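 active means inhibition past about -25% in most replicates, and total fluorescence under double the plate's negative control median, limit read from the data; inconclusive means replicates evenly split on the limit, or fluorescence at least double controls; inactive means too little inhibition in most replicates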
Target sequence (Q9XUB2 whole entry, looked up): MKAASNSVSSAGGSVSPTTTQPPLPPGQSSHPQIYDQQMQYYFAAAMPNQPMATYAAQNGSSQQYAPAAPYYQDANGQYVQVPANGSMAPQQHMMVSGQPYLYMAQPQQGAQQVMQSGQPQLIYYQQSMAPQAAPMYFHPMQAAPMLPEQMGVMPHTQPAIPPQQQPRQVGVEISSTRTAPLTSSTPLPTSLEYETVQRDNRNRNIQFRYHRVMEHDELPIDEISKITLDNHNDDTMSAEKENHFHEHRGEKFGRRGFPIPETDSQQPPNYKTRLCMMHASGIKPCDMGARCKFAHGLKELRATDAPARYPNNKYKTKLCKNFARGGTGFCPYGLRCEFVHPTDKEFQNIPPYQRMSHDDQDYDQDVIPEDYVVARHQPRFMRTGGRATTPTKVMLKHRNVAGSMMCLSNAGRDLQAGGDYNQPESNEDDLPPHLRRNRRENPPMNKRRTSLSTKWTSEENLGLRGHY
Bcl-xL primary: inhibitors of human Bcl-xL, primary screen, biochemical, fluorescence polarization, HTS; Bcl-2-like protein 1 (Homo sapiens), Q07817; 0.7% of 320,000 active; inhibition, % at 10.9 µM; GST-Bcl-xL / FITC-Bim BH3 peptide fluorescence polarization;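 active means inhibition above the mean of all tested compounds plus 3 SD, cutoff set per campaign, cut at about 30% in these data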;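 further: inhibitors lower millipolarization by displacing the labeled peptide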
Target sequence (Q07817 whole entry, looked up): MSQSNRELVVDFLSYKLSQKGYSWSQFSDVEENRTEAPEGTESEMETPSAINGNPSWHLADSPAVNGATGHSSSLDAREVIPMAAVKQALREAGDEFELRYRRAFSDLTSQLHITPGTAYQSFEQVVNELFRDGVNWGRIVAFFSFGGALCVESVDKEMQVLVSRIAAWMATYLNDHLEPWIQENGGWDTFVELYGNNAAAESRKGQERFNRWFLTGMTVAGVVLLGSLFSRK
MCL1 BIM primary: inhibitors of MCL1 binding to BIM-BH3, primary screen, biochemical, fluorescence polarization. inhibition, % at 10.9 µM. 0.68% of 320,000 active. GST-MCL1 / FITC-Bim-BH3 fluorescence polarization. Induced myeloid leukemia cell differentiation protein Mcl-1 (Homo sapiens), Q07820;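 active means inhibition above the mean inhibition of all tested compounds plus 3 SD, set per campaign, cut at about 40% in these data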;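 further: higher means more loss of mP so more displacement of Bim peptide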
Each line names hits and unclear results; the compound was inactive in the other large screens.

CCCCNC(=O)c1cc2c(=O)n3cccc(C)c3nc2n(Cc2ccncc2)c1=N	MEX-5 binding -40.8
COC(=O)c1ccc(N/N=C/c2cc([N+](=O)[O-])cc(OC)c2O)cc1	Bcl-xL primary 36
CN1C(=O)/C(=C/c2ccc3c(c2)OCO3)N=C1c1ccccc1	MEX-5 binding -33
O=c1[nH][nH]c2cc(=O)n(-c3cccc(C(F)(F)F)c3)nc12	MEX-5 binding -46.4
Cc1ccc(N/C=C/C(=O)c2sc(-c3ccccc3)nc2C)cc1	MEX-5 binding -38
O=C(CCc1ccccc1)Nc1cc(C(=O)O)cc(C(=O)O)c1	none
COC(=O)CNc1ccc2c(c1)OCO2	Bcl-xL primary 31.1
COc1cccc(C(=O)CN2C(=O)C(C)(C)Oc3ccc(C(=O)N4CCCCCC4)cc32)c1	none
O=C(NCc1ccco1)c1cccc2c1C(=O)c1ccc(N3CCCC3)cc1S2(=O)=O	GLD-1 RNA inh 31 (no result: EBV gp42 inh, MEX-5 binding, Bcl-xL primary, MCL1 BIM primary)
CCCCCOc1ccc(NC(=O)C(=O)NCC2CCCN2CC)cc1 (centres undefined)	none
N#C/C(=C\c1sc(N2CCOCC2)nc1-c1ccccc1)C(=O)Nc1cccc2ccccc12	EBV gp42 inh 137 (no result: eLon inh, GLD-1 RNA inh, MEX-5 binding, Bcl-xL primary, MCL1 BIM primary)
CCOC(=O)c1c(N)sc(=S)c2c1CCC2	Bcl-xL primary 36.5, MCL1 BIM primary 46.2
C[C@H](CO)N1C[C@H](C)[C@H](CN(C)C(=O)CCC(F)(F)F)OCc2cnnn2CCCC1=O	none (no result: EBV gp42 inh, GLD-1 RNA inh, MEX-5 binding, Bcl-xL primary, MCL1 BIM primary)
CCn1c(CSc2n[nH]c(N)n2)nc2cc(C(=O)O)ccc21	EBV gp42 inh 64.0
CCCCOc1cccc(C2C(C(=O)c3ccc(C)o3)=C(O)C(=O)N2c2nnc(C)s2)c1 (centres undefined)	none (no result: EBV gp42 inh, GLD-1 RNA inh, Bcl-xL primary, MCL1 BIM primary)
O=C(N=C1SC2CS(=O)(=O)CC2N1c1ccccc1)c1cccc([N+](=O)[O-])c1 (centres undefined)	none (no result: EBV gp42 inh, MEX-5 binding)
O=C1CN2CCC1C/C2=C\c1ccnc2c(Cl)cccc12 (centres undefined)	none
Cc1ccc2nc3c(cc(C(N)=S)c(=N)n3CCCOC(C)C)c(=O)n2c1	Bcl-xL primary 39
CN=C1S/C(=C\c2ccc(N3CCCC3)c(F)c2)C(=O)N1C	MEX-5 binding -59
COc1cc(NC(=O)CCc2c(C)noc2C)c(C(=O)O)cc1OC	none (no result: EBV gp42 inh, GLD-1 RNA inh, MEX-5 binding, Bcl-xL primary, MCL1 BIM primary)
O=c1c(/C=C(\O)c2ccccc2)nc2ccccc2n1-c1ccccc1	EBV gp42 inh 176, MEX-5 binding -53
COc1cc(/C=C2/C(=O)NN(c3cccc(C)c3)C2=O)cc([N+](=O)[O-])c1O	MEX-5 binding -27
CC(=Nc1ccc(Br)cc1)c1sc2ccccc2c1O	MEX-5 binding -30
COc1ccc(OC)c(N=Cc2c(O)c3ccccc3oc2=O)c1	MEX-5 binding -29.3 (no result: EBV gp42 inh)
Cc1cccc(N2CCN(S(=O)(=O)c3c(C)[nH]c(C)c3C(=O)N3CCCC3)CC2)c1C	GLD-1 RNA inh 31 (no result: EBV gp42 inh)
Cc1ccc2c(nc3s/c(=C\c4ccc(-c5ccccc5C(=O)O)o4)c(=O)n32)c1C	none (no result: EBV gp42 inh)
CCOC(=O)C1=C(C)OC(N)=C(C#N)C1c1cc2cc(C)ccc2nc1N1CCCCC1 (centres undefined)	Bcl-xL primary 32.8
CC1(C)Cc2c(C#N)c(N3CCN(C(=O)c4ccccc4Cl)CC3)nc(-c3ccco3)c2CS1	Bcl-xL primary 33, MCL1 BIM primary 43
O=c1c(/C=N/Nc2ccccc2)c(Sc2nnnn2-c2ccccc2)nc2ccccn12	EBV gp42 inh 152.4 (no result: GLD-1 RNA inh, MEX-5 binding, Bcl-xL primary, MCL1 BIM primary)
COc1cccc(C(=O)NN2CC(O)=C(c3nc(C)cs3)C2=N)c1	none
Cc1cccc(NC(=O)CSc2nnc(CSc3nc(C)cc(C)n3)o2)c1	Bcl-xL primary 31
Cc1cc2cc(C(c3nnnn3Cc3ccccc3)N3CCc4ccccc43)c(=O)[nH]c2cc1C (centres undefined)	Bcl-xL primary 31
CC(C)(C)OC(=O)N[C@@H](Cc1ccccc1)C(=O)N1CCC(C(=O)NCC(=O)O)CC1	none (no result: EBV gp42 inh)
Cc1ccc(S(=O)(=O)N2CCN(CC(=O)Nc3ccccc3C(=O)NC3CC3)CC2)cc1	none (no result: EBV gp42 inh, GLD-1 RNA inh, MEX-5 binding, Bcl-xL primary, MCL1 BIM primary)
CN1CCN(c2ccc(S(=O)(=O)N3CCOCC3)cc2NC(=O)COc2ccc(C#N)cc2)CC1	none (no result: EBV gp42 inh, GLD-1 RNA inh, MEX-5 binding, Bcl-xL primary, MCL1 BIM primary)
CCCc1ccc(/C=C2\C(=O)c3ccccc3C(O)=C2C(=O)OCC)cc1	none (no result: eLon inh)
Cc1cc(O)c(C=Nc2ccc(Cl)cn2)c(=O)o1	none
C/C(=N\Nc1ccc(C(=O)c2c(C)cc3ccccn23)cc1[N+](=O)[O-])c1ccc(O)cc1	none
COC(=O)c1c(C(C)=O)c(C)n(C)c1C	none
Cc1cc(C)c(NC(=O)COC(=O)c2cccc3c2C(=O)c2ccccc2C3=O)c(C)c1	none
COc1cccc(C(=O)Nc2sc3c(c2C#N)CCN(C(C)=O)C3)c1	none
CCN(CC)c1ccc(/C=C/c2nc3ccccc3s2)cc1	MEX-5 binding -32 (no result: eLon inh)
C[N+]1(CC(=O)OC2CCCCCCCCCCC2)CCCC1	none
Cc1nnc(NC(=O)c2sc3nc(-c4cccs4)cc(C(F)(F)F)c3c2N)s1	none
CCC(=O)c1ccc(OCC(=O)NC2(C#N)CCCCC2)cc1	none (no result: MEX-5 binding)
COc1cc(C2CC(C(F)(F)F)n3ncc(C(=O)O)c3N2)cc(OC)c1OC (centres undefined)	EBV gp42 inh 173.2
COc1ccc2c(c1OC)C(=O)N1C(C(=O)O)Cc3c([nH]c4ccccc34)C21 (centres undefined)	Bcl-xL primary 48, MCL1 BIM primary 47
Cc1c(N2C(=O)c3cccc4cccc(c34)C2=O)cnn1C	none
C=CCN(c1ccc(Br)cc1C(=O)OC)S(C)(=O)=O	Bcl-xL primary 47 (no result: EBV gp42 inh, MEX-5 binding)
CC1CCC/C(=C\Nc2ccc(C(=O)O)c(O)c2)C1=O (centres undefined)	none
Cn1ccc(NC(=O)Nc2cccc([N+](=O)[O-])c2)n1	none
COc1cccc2c1-c1c(O)cccc1C2=O	Bcl-xL primary 43.2 (no result: EBV gp42 inh)
COc1ccc(OCCNc2cc(N3CCCCC3)ccc2[N+](=O)[O-])cc1	none
O=c1[nH][nH]c(-c2ccccc2)c1C=Nc1ccc(OC(F)(F)F)cc1	none
CCN(CC)c1ccc(N=Nc2ncn[nH]2)cc1	MEX-5 binding -52
Cc1ccc([N+](=O)[O-])cc1N=Nc1c(-c2ccc([N+](=O)[O-])cc2)[nH]n(C(N)=S)c1=O	EBV gp42 inh 107 (no result: GLD-1 RNA inh, Bcl-xL primary, MCL1 BIM primary)

Screening data deposited in PubChem by several laboratories.
